# Source: the supplement of paper PMC6555819
# Key:
# Experiment in all cases: PBM binding z-score (relative to random genomic background probes); higher = stronger binding; sequences stand for … in GC…GCGATTGACAGCGTAGAATGAAGG
# [1] = tested on: PPARg:RXRa DBDmut IVT, anti-RXR (DBD mutation: RXRa K156A/R161A, NR concentration 270 nM, RXRa partner concentration 90 nM)
# Procedure, shortened: (§1)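 The probes on custom Agilent 4×180K protein-binding microarrays were double-stranded, with 34-nt variable regions bearing direct-repeat seeds, single-nucleotide variants, half-site ablations and random human genomic background sequences. Incubation lasted 1 h with ligand-free nuclear receptor dimers in PBS pH 7.4, 2% milk, 0.02% Triton X-100, 1 mM DTT, 0.2 mg/mL BSA and 0.4 mg/ml salmon testes DNA. Antibodies against each partner (one per run) detected bound dimers, and fluorescence scans were regression-normalized. Binding z-scores take the random background probes as reference.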
# [2] = tested on: PPARg:RXRa IVT, anti-PPARg (NR concentration 270 nM, RXRa partner concentration 90 nM)
# Procedure, shortened: as §1
# [3] = tested on: PPARg DBDmut:RXRa IVT, anti-PPARg (DBD mutation: PPARg1 K132A/R137A, NR concentration 270 nM, RXRa partner concentration 90 nM)
# Procedure, shortened: as §1
# [4] = tested on: PPARg DBDmut IVT, anti-PPARg (DBD mutation: PPARg1 K132A/R137A, NR concentration 270 nM)
# Procedure, shortened: as §1
# [5] = tested on: PPARg homodimer (NR concentration 180 nM)
# Procedure, shortened: as §1
# [6] = tested on: PXR:RXRa (NR concentration 270 nM, RXRa partner concentration 90 nM)
# Procedure, shortened: as §1
# [7] = tested on: PXR homodimer (NR concentration 270 nM)
# Procedure, shortened: as §1
# [8] = tested on: RARa:RXR (NR concentration 270 nM, RXRa partner concentration 90 nM)
# Procedure, shortened: as §1
# [9] = tested on: RARa homodimer (NR concentration 270 nM)
# Procedure, shortened: as §1
# [10] = tested on: RARb:RXRa (NR concentration 270 nM, RXRa partner concentration 90 nM)
# Procedure, shortened: as §1
# [11] = tested on: RARb homodimer (NR concentration 270 nM)
# Procedure, shortened: as §1
# [12] = tested on: RARg:RXRa (NR concentration 270 nM, RXRa partner concentration 90 nM)
# Procedure, shortened: as §1
# [13] = tested on: RARg homodimer (NR concentration 270 nM)
# Procedure, shortened: as §1
# [14] = tested on: RXRa DBDmut IVT, anti-RXR (DBD mutation: RXRa K156A/R161A, NR concentration 90 nM)
# Procedure, shortened: as §1
# [15] = tested on: RXRa homodimer (NR concentration 180 nM)
# Procedure, shortened: as §1
# [16] = tested on: THRa:RXRa (NR concentration 90 nM, RXRa partner concentration 90 nM)
# Procedure, shortened: as §1
# [17] = tested on: THRa homodimer (NR concentration 90 nM)
# Procedure, shortened: as §1
# [18] = tested on: VDR homodimer (NR concentration 270 nM)
# Procedure, shortened: as §1
Sequence,PBM binding z-score [1],PBM binding z-score [2],PBM binding z-score [3],PBM binding z-score [4],PBM binding z-score [5],PBM binding z-score [6],PBM binding z-score [7],PBM binding z-score [8],PBM binding z-score [9],PBM binding z-score [10],PBM binding z-score [11],PBM binding z-score [12],PBM binding z-score [13],PBM binding z-score [14],PBM binding z-score [15],PBM binding z-score [16],PBM binding z-score [17],PBM binding z-score [18]
AATACAGCGTCACTAGGCCAGAGTAGGTACGAAT,0.487,1.5,-0.275,0.0334,-0.38,-0.519,-0.407,-0.516,-0.0306,-0.113,-0.144,-0.145,0.173,-0.271,-0.094,-0.216,-0.342,-0.308
ACAGACAGGTGATTGAAGGTAACTCAGCTGGACG,0.234,0.403,-0.375,-0.0689,0.449,-0.285,-0.239,0.452,-0.476,0.303,-0.184,0.204,0.419,-0.0738,0.195,1.92,-0.247,-0.308
ATATGTAGGTTAGCTGGGGACATTCAGACTAGGC,6.96,6.07,2.18,1.88,1.9,2.92,0.356,1.71,1.2,1.22,1.29,0.981,1.34,0.879,0.737,4.93,2.11,1.3
TCATATAGGTAAATGCTAGGTGCAAGTCCGATCT,3.77,1.96,1.24,0.918,0.912,0.511,0.449,0.897,0.586,0.263,-0.219,0.325,0.13,1.51,0.838,0.121,0.135,0.597
ATCTCTAGGTAAAAGTTAAGTGAATCCCGAGGAT,2.03,2.31,1.28,1.28,0.613,-0.127,-0.352,-0.144,0.373,0.28,-0.425,0.121,0.586,-0.231,0.0332,0.344,-0.106,0.265
CGTCCATGGTCAAAGGTCAGTGAAGAGATGACGG,0.409,3.55,0.423,0.425,6.15,4.15,0.407,5.38,0.504,4.41,4.5,5.6,5.53,0.569,5.87,2.73,-0.0105,0.771
ATCTCTAGGTAAAGTTCCGTGAAAGATCGATAGA,2.64,1.76,0.867,0.679,0.653,0.0557,0.396,0.388,1.19,0.403,-0.0472,0.28,0.381,0.35,0.0302,0.529,0.224,0.431
CCAGACAGGTGAGAAGGAAACTCAGCCTCGATTA,1.07,0.281,0.656,-0.614,0.615,-0.158,0.143,0.0468,0.447,0.0743,-0.0325,0.209,0.469,-0.203,0.154,-0.307,0.13,-0.0277
CTACCAAGGTGTACAAGGTCGTTGATTACTATTC,0.458,0.771,0.278,0.0269,0.61,1.61,1.18,1.47,0.124,0.901,1.21,0.657,0.16,1.14,0.934,1.99,1.32,2.13
TGATATAGGTAAAAGGTGAAAGTCGGTGTGGTAA,5.38,5.55,1.59,1.77,1.8,1.68,0.555,2.78,1.18,2.05,2.03,1.86,1.13,-0.0828,2.92,1.8,0.423,0.42
TCATATAGGTAAAAGGTGAAACTCGGTGTGGTAA,5.96,5.4,0.902,1.04,1.99,2.27,0.443,3.48,1.82,2.26,2.15,2.48,1.17,1.9,3.81,2.16,0.677,0.686
CTAACTAGGTCAGAACAGGACAGTGAAGGATGAT,7.81,7.46,1.78,0.779,1.28,0.958,0.15,0.805,0.43,2.94,2.03,1.85,3.26,0.797,1.07,3.55,0.222,-0.144
TCTCGCAGGACACGAAAGGTCAGAGCTCGACATC,1.62,1.4,0.807,0.509,2.57,3.87,0.38,4.53,1.07,3.95,4.29,4.42,4.47,1.05,4.07,3.42,0.878,0.759
TCATATAGGTAAACAGGTGAAAGTTCGTAAGTTA,4.94,5.28,1.8,1.15,1.88,2.07,2.12,2.61,2.02,1.25,1.49,1.11,0.601,1.62,2.31,1.4,0.587,1.55
CCTGCTAGGTCATGGACAGCTAATCTACAGTATG,4.72,3.72,0.434,0.0292,0.812,1.4,-0.443,2.53,0.184,3.84,2.73,4,4.68,1.85,3.17,2.9,0.931,0.0193
AGTCAAAGATCAGGACGAGGTAACGTAAAGCACG,-0.64,0.122,0.0525,0.169,-0.153,-0.236,-0.419,0.336,0.445,0.247,-0.273,0.544,0.425,-0.798,0.431,2.27,1.16,-0.321
